Values joined by “and” are separate entries in the source; they are usually repeats but may differ in a detail not shown here. Equal entries are not always repeated. The panel holds about 83,000 compounds, 20% with a hit somewhere; the sample as a whole holds those more often.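 Growth was measured after 48 h exposure to one concentration of compound in 96-well plates. Values under 10 count as active.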 Active and inactive are the calls of the source.
Columns and labels:
Test in all cases: NCI-60 one-dose screen, 48 h (100 = growth as untreated, 0 = no growth, -100 = all killed)
Conditions in all cases: 10 µM unless noted
[1] = tested on: NCI/ADR-RES ovarian
[2] = tested on: T-47D breast
[3] = tested on: BT-549 breast
[4] = tested on: MDA-MB-435 melanoma
[5] = tested on: SW-620 colon
[6] = tested on: MCF7 breast
[7] = tested on: HCT-116 colon
[8] = tested on: HCC-2998 colon
[9] = tested on: KM12 colon

Measured: growth

CC(=O)Nc1nc2c(s1)C1=CC[C@H]3[C@@H]4CC[C@H](OC(C)=O)[C@@]4(C)CC[C@@H]3[C@@]1(C)CC2
inactive: [1] 43.4% | [2] 74.3% | [3] 39.2% | [5] 43.3% | [6] 44.1% | [7] 39.8% | [8] 93.7% | [9] 50.8%
active: [4] 4.51%

C/C(=N/OC(=O)N(C)C)c1ccc(Cl)c(Cl)c1
inactive: [1] 106% | [2] 95.6% | [3] 125% | [4] 106% | [5] 115% | [6] 97.3% | [7] 107% | [8] 109% | [9] 109%

CCCCCCCCCCCCCCCC[N+](C)(C)C
inactive: [1] 51.9% and 82.5%
-78% (active) and 16.9% (inactive): [6]
active: [2] 4.4% and -13.9% | [3] -76% and -41.5% | [4] -70.1% and 7.38% | [5] -92.5% and 8.75% | [7] -72% and 4.21% | [9] -83% and -93.1%
-91% (active) and 20.9% (inactive): [8]

Cc1cc(NC(=O)NCCCOc2ccc(N3C(N)=NC(N)=NC3(C)C)cc2Cl)ccc1S(=O)(=O)F
inactive: [1] 100% | [2] 51.1% | [3] 59.9% | [4] 27.7% | [5] 18.5% | [6] 25.5% | [7] 17.8% | [9] 20.9%
active: [8] 7.8%

COC(=O)C1=CCCN(C)C1
inactive: [1] 107% and 115% | [2] 101% and 113% | [3] 97.7% | [4] 98.9% and 96.1% | [5] 111% and 110% | [6] 96.1% and 101% | [7] 102% and 108% | [8] 102% and 124% | [9] 117% and 109%

CCOP(=O)(OCC)C(=O)N(CC)CC
inactive: [1] 102% | [2] 96.3% | [3] 95.1% | [4] 97.8% | [5] 99.6% | [6] 95.2% | [7] 104% | [8] 110% | [9] 98.2%

Cc1cc[c-]cc1.Fc1c[c-]c(-c2ccccn2)c(F)c1.[Pt+2].c1ccc([PH+](c2ccccc2)c2ccccn2)cc1
inactive: [1] 88.2% | [2] 23.5% | [3] 63.2% | [4] 39.3% | [5] 45.6% | [6] 38.9% | [7] 35% | [8] 83.2% | [9] 52.4%

O=C(Cc1ccccc1)c1ccccc1
inactive: [1] 105% | [2] 100% | [3] 100% | [4] 102% | [5] 96.6% | [6] 92% | [7] 101% | [8] 114% | [9] 99.8%

C[C@]12CC[C@H]3[C@@H](C[C@@H]4SC(Nc5ccccc5)=N[C@@]45C/C(=N/O)CC[C@]35C)[C@@H]1CCC2=O
inactive: [1] 86.2% | [2] 64.4% | [3] 35.6% | [4] 51.6% | [5] 34.8% | [6] 28.4% | [8] 102% | [9] 67.8%
active: [7] 9.01%

O=S(OO)c1cc(Cl)c(O)c(Cl)c1 (configuration not stated)
inactive: [1] 101% | [2] 87.6% | [3] 89.1% | [4] 97.1% | [5] 98.3% | [6] 78.6% | [7] 105% | [8] 95.5% | [9] 108%

CN(C)[C@@H]1C(=O)C(C(N)=O)=C(O)[C@@]2(O)C(=O)C3=C(O)c4c(O)ccc(Cl)c4[C@@](C)(O)[C@H]3C[C@@H]12
inactive: [1] 104% and 109% | [2] 91.5% and 97.7% | [3] 87.6% | [4] 99.6% and 103% | [5] 101% and 97.7% | [6] 94.8% and 86.8% | [7] 81.4% and 102% | [8] 92.2% and 125% | [9] 94.7% and 102%

O=C=Nc1ccc(Br)cc1
inactive: [1] 107% | [2] 92.2% | [3] 98.3% | [4] 108% | [5] 103% | [6] 97.8% | [7] 94.3% | [8] 100% | [9] 105%

COC12CC3C4=CCOC5CC(=O)N6c7ccccc7C1(CCN2C4)C6C53 (configuration not stated)
inactive: [1] 111% | [2] 103% | [3] 96.3% | [4] 114% | [5] 107% | [6] 95.2% | [7] 108% | [8] 96% | [9] 105%

— PubChem BioAssay (NCI)
